In PubChem BioAssay (Tox21):
Records with an inconclusive call do not appear. A call without a number means that no potency is given here. Active and inactive are the calls of the source. Calls come from the whole dose curve; as a rule, active = well fitted curve in the direction sought with a large enough effect in the repeat runs; inconclusive = weak or mixed curves; inactive = no such curve, though single readings can be large; an effect the other way counts as inactive or inconclusive.

How the values were obtained:
[1] = Human pregnane X receptor (PXR) small molecule agonists, qHTS cell viability counter screen (AID 1346977); note: nearly all actives have a fitted effect of over 50% in size
In short: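 Tox21 qHTS format; PXR-Luc HepG2, 2,000/well, charcoal-stripped FBS 5%. Cpd exposure 24hr. Read: CellTiter-Fluor fluorescence, multiplexed with luciferase.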

[2] = Caspase-3/7 induction in CHO-K1 cells by small molecules, qHTS cell viability counter screen (AID 1346979); note: nearly all actives have a fitted effect of over 35% in size
In short: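 CellTiter-Fluor viability check, qHTS format: wild-type CHO-K1, 16hr compound treatment, 1hr reagent incubation, fluorescence read.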

[3] = Caspase-3/7 induction in HepG2 cells by small molecules, qHTS cell viability counter screen (AID 1346981); note: series mostly up to about 92 µM; nearly all actives have a fitted effect of over 30% in size
In short: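 Multiplexed with the caspase-3/7 assay: HepG2 cells, 16 hr compound treatment, CellTiter-Fluor viability detection by fluorescence.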

[4] = molecular target: Nuclear receptor subfamily 1 group I member 2 (Homo sapiens) (UniProt O75469); assay: Human pregnane X receptor (PXR) small molecule agonists, qHTS assay (AID 1346982); note: nearly all actives have a fitted effect of over 35% in size
In short: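 We seeded PXR-Luc HepG2 cells in assay medium containing 5% charcoal-stripped FBS, added compounds 5 hr later, incubated 24 hr, and read luminescence with ONE-Glo reagent.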

[5] = molecular target: Nuclear receptor subfamily 1 group I member 2 (Rattus norvegicus) (UniProt Q9R1A7); assay: Rat pregnane X receptor (rPXR) activation by small molecules, qHTS assay (AID 1346983); conditions: rPXR luciferase reporter cells, One-Glo luminescence, 24 h; hits give high values; note: nearly all actives have a fitted effect of over 20% in size
In short: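 Cell-based rPXR luciferase reporter assay, 2,000 cells per well, rested 5hr at 37 C before compound addition in DMSO, then 24 hr at 37 C. One-Glo reagent was added and luminescence read after 30 min at room temperature.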

[6] = molecular target: Nuclear receptor subfamily 1 group I member 2 (Homo sapiens) (UniProt O75469); assay: CYP3A4 induction through human pregnane X receptor (PXR) by small molecules, qHTS assay (AID 1346984); note: nearly all actives have a fitted effect of over 40% in size
In short: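 qHTS, concentration-response format: HepG2 DPX-2 line, PXR/CYP3A4-luc. Exposure 24 h, 37C. Substrate Luciferin-IPA 3uM final, 3 h. Detection One-Glo, 30 min RT.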

[7] = molecular target: Nuclear receptor subfamily 1 group I member 2 (Homo sapiens) (UniProt O75469); assay: Human pregnane X receptor (PXR) activation by small molecules, qHTS assay (AID 1346985); note: nearly all actives have a fitted effect of over 40% in size
In short: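 DPX-2 cells (HepG2 co-transfected with a PXR response element and a CYP3A4-promoter luciferase construct) were seeded at 2,000 per well, rested 5 hr at 37C, then exposed to DMSO-dissolved compounds for 24 hr. Activation was read as luciferase luminescence.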

[8] = molecular target: Cytochrome P450 2D6 (Homo sapiens) (UniProt P10635); assay: Cytochrome P450 Family 2 Subfamily D Member 6 (CYP2D6) small molecule antagonists: luciferase reporter qHTS assay (AID 1671196); note: nearly all actives have a fitted effect of over 50% in size; note: potency is the fitted concentration of half-maximal effect
In short: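 Luminescence (RLU), read 20 min after detection reagent, indicated CYP2D6 conversion of proluciferin to luciferin during a 1 h NADPH-dependent reaction at room temperature.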

[9] = molecular target: Cytochrome P450 2C19 (Homo sapiens) (UniProt P33261); assay: Cytochrome P450 Family 2 Subfamily C Member 19 (CYP2C19) small molecule antagonists: luciferase reporter qHTS assay (AID 1671197); note: nearly all actives have a fitted effect of over 65% in size; note: potency is the fitted concentration of half-maximal effect
In short: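 First, compounds are pinned into enzyme-substrate mix and held 10 min at room temperature. Second, NADPH regeneration solution is added and plates incubate 1 h at 37C. Third, detection reagent is added and luminescence read after 20 min.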

[10] = molecular target: Cytochrome P450 2C9 (Homo sapiens) (UniProt P11712); assay: Cytochrome P450 Family 2 Subfamily C Member 9 (CYP2C9) small molecule antagonists: luciferase reporter qHTS assay (AID 1671198); note: nearly all actives have a fitted effect of over 50% in size; note: potency is the fitted concentration of half-maximal effect
In short: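 CYP2C9 activity was measured with a P450-Glo proluciferin substrate. Enzyme–substrate mix was held with compound for 10 min at room temperature, then NADPH regeneration solution was added for 1 h at 37C. Luciferin product was read as luminescence.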

[11] = molecular target: Cytochrome P450 1A2 (Homo sapiens) (UniProt P05177); assay: Cytochrome P450 Family 1 Subfamily A Member 2 (CYP1A2) small molecule antagonists: luciferase reporter qHTS assay (AID 1671199); note: nearly all actives have a fitted effect of over 50% in size; note: potency is the fitted concentration of half-maximal effect
In short: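 CYP1A2 turnover of a luminogenic substrate was quantified after 1 h with NADPH regeneration at room temperature. Furafylline served as positive control.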

[12] = molecular target: Voltage-gated inwardly rectifying potassium channel KCNH2 (Homo sapiens) (UniProt Q12809); assay: Human Ether-a-go-go-Related Gene (hERG) channel small molecule antagonists: fluorescence cell-based qHTS assay (AID 1671200)
In short: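 Kinetic two-minute fluorescence traces, sampled at 1 s, were collected following thallium stimulus of U2OS cells (1000 per well) that had been cultured overnight at 37 C and loaded with FluxOR II.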

[13] = molecular target: Cytochrome P450 3A4 (Homo sapiens) (UniProt P08684); assay: Cytochrome P450 Family 3 Subfamily A Member 4 (CYP3A4) small molecule antagonists: luciferase reporter qHTS assay (AID 1671201)
In short: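 Proluciferin-to-luciferin conversion by CYP3A4, NADPH-regenerated, 1 h RT; luminescence read as RLU. Ketoconazole as control.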

[14] = Caspase-3/7 induction in CHO-K1 cells by small molecules, qHTS assay (AID 1346980); note: nearly all actives have a fitted effect of over 15% in size
In short: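 Wild-type cells were seeded at 1,500 per well and settled 5 hr at 37 C, 5% CO2, then exposed to DMSO-dissolved compounds for 17 hr. Caspase-Glo 3/7 reagent was added, and luminescence was read after 30min at room temperature.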

[15] = Caspase-3/7 induction in HepG2 cells by small molecules, qHTS assay (AID 1346978); note: nearly all actives have a fitted effect of over 15% in size
In short: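 Wild-type HepG2 cells (2,000/well) were settled 5 h at 37 C, 5% CO2, then exposed to compounds in DMSO for 17 h. Caspase-3/7 activity was read by luminescence 30 min after adding Caspase-Glo 3/7 reagent at room temperature.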

Cytochrome P450 3A4 (Homo sapiens), sequence (P08684 whole entry, looked up): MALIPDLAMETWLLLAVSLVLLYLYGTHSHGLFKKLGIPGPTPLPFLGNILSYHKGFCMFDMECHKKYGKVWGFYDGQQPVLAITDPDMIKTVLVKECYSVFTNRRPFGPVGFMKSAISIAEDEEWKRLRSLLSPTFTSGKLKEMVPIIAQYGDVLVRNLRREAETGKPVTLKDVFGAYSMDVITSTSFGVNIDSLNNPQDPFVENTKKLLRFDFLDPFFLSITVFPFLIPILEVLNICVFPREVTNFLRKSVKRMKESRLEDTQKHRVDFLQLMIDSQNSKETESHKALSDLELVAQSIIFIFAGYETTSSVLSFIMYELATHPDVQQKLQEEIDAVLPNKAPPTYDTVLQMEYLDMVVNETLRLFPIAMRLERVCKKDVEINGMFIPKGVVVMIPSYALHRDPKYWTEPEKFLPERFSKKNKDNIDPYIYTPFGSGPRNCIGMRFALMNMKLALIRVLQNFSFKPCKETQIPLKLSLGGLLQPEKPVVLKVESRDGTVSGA
Cytochrome P450 1A2 (Homo sapiens), sequence (P05177 whole entry, looked up): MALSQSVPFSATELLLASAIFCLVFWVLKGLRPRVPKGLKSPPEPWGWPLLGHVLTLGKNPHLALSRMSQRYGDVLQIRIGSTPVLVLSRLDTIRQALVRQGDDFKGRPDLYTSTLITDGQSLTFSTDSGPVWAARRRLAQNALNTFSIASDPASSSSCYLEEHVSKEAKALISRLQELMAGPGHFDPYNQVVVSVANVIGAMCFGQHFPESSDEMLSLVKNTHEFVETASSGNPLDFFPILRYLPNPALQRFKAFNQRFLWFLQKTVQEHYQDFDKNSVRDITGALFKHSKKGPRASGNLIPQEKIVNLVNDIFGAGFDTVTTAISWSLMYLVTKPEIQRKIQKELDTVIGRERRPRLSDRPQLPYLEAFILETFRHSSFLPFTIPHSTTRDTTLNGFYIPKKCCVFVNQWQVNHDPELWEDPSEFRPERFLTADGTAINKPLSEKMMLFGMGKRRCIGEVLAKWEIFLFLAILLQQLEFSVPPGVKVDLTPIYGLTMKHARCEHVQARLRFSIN
Nuclear receptor subfamily 1 group I member 2 (Homo sapiens), sequence (O75469 whole entry, looked up): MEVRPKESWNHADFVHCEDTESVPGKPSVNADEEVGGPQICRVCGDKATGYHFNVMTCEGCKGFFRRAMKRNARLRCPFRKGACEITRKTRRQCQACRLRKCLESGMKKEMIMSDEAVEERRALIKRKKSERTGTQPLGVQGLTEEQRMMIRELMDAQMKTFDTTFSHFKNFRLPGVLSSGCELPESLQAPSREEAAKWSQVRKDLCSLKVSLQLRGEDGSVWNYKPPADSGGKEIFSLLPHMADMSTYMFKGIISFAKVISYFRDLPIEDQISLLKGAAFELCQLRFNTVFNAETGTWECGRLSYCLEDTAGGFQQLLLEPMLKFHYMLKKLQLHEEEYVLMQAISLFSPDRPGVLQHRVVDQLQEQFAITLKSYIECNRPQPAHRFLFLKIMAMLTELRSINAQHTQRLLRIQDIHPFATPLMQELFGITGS
Cytochrome P450 2D6 (Homo sapiens), sequence (P10635 whole entry, looked up): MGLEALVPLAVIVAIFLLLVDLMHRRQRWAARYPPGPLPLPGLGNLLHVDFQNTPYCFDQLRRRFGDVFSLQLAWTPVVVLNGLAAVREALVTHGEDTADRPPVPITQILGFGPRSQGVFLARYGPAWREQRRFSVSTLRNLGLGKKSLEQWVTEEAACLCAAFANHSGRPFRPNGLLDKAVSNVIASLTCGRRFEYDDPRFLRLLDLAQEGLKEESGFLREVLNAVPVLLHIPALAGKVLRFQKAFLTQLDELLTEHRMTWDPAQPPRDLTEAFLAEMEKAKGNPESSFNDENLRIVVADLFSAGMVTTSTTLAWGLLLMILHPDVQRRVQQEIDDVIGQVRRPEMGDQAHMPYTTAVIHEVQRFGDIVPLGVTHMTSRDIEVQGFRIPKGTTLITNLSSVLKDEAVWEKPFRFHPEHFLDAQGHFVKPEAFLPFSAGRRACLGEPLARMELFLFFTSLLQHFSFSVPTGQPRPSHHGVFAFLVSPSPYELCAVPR
Voltage-gated inwardly rectifying potassium channel KCNH2 (Homo sapiens), sequence (Q12809 whole entry, looked up): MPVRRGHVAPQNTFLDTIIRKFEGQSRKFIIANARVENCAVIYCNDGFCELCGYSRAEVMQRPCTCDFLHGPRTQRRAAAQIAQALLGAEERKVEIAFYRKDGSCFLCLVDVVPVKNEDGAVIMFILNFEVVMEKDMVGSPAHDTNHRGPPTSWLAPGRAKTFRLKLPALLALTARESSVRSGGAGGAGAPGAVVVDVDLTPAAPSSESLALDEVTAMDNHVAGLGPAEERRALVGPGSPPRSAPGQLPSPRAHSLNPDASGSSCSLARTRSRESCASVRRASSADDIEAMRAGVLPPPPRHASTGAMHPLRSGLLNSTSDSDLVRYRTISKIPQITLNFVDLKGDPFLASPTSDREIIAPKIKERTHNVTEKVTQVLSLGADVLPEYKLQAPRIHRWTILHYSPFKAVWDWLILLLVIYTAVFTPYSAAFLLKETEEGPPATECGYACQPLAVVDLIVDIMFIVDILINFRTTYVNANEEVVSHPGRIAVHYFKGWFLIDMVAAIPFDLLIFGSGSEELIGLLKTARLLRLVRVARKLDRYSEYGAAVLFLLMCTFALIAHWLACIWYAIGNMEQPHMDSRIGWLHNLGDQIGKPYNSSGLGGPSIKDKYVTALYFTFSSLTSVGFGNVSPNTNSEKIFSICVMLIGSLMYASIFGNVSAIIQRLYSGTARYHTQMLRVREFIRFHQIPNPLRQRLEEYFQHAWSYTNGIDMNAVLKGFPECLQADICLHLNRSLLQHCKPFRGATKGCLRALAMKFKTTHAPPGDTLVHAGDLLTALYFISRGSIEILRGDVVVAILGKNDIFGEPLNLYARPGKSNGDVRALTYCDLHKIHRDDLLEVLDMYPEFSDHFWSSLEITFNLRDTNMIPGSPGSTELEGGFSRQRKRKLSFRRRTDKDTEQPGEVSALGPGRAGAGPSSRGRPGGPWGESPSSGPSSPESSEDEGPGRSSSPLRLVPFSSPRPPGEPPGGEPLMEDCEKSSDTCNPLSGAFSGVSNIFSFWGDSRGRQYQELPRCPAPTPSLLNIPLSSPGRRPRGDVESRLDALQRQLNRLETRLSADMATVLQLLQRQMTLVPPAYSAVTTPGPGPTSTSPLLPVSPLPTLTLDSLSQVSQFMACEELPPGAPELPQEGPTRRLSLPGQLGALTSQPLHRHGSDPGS
Cytochrome P450 2C9 (Homo sapiens), sequence (P11712 whole entry, looked up): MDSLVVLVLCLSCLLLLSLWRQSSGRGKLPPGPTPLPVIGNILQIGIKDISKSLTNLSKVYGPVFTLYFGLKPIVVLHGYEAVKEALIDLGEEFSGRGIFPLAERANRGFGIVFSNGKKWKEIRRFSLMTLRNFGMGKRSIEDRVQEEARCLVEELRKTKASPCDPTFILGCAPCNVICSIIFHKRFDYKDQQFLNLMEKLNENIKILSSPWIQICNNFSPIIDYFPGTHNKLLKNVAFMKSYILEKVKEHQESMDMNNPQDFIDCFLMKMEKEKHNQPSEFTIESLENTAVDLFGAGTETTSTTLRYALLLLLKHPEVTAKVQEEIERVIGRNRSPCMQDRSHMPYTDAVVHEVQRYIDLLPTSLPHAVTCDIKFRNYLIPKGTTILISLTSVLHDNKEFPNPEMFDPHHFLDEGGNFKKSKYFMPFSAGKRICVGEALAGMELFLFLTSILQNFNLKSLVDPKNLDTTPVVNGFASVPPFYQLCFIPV
Cytochrome P450 2C19 (Homo sapiens), sequence (P33261 whole entry, looked up): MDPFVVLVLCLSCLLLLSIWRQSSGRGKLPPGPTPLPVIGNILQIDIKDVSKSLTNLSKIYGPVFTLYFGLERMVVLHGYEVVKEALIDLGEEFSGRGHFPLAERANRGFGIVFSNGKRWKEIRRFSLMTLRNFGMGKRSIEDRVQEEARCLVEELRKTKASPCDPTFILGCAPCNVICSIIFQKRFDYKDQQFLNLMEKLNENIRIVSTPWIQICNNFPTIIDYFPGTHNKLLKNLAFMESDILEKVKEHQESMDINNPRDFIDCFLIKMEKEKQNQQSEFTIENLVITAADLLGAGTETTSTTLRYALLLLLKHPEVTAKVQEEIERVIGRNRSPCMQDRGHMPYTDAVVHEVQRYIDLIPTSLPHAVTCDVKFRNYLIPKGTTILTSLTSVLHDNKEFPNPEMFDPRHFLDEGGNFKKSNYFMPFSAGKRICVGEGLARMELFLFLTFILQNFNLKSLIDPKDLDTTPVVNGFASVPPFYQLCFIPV
Nuclear receptor subfamily 1 group I member 2 (Rattus norvegicus), sequence (Q9R1A7 whole entry, looked up): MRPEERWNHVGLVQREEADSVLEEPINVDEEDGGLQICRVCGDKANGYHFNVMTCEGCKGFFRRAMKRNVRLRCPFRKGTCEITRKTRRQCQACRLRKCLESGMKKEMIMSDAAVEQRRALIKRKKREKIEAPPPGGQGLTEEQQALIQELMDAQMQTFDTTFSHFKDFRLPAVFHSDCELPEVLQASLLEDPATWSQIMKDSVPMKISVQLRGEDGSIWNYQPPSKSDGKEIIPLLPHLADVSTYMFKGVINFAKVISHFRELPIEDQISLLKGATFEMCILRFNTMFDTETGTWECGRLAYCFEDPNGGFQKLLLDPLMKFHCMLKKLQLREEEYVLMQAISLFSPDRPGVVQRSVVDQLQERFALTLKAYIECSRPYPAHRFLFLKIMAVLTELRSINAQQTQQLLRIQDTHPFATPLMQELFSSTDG

SMILES | Potency [1] | Potency [2] | Potency [3] | Potency [4] | max activation [5] | Potency [6] | Potency [7] | Potency [8] | Potency [9] | Potency [10] | Potency [11] | Potency [12] | Potency [13] | outcome [14] | Potency [15]
FC1(F)C(F)(F)C(F)(F)C2(F)C(F)(F)C(F)(F)C(F)(F)C(F)(F)C2(F)C1(F)F (centres undefined) | inactive | inactive | inactive | inactive | -2.25% (inactive) | inactive | inactive | inactive | inactive | inactive | inactive | inactive | inactive | – | –
CO/N=C(/C(=O)N[C@@H]1C(=O)N2C(C(=O)OCOC(=O)C(C)(C)C)=C(C)CS[C@H]12)c1csc(N)n1 | inactive | inactive | inactive | inactive | – | – | – | – | – | 11 µM (active) | – | inactive | – | inactive | –
CC(C[N+](C)(C)C)OC(N)=O (centres undefined) | – | inactive | inactive | inactive | 0.875% (inactive) | inactive | inactive | – | inactive | inactive | – | inactive | inactive | inactive | inactive
Cc1cccc(C)c1NC(=O)C(C)N (centres undefined) | inactive | – | inactive | inactive | -0.615% (inactive) | inactive | inactive | inactive | inactive | inactive | inactive | inactive | inactive | – | –
C[N+](C)(C)CCCCCC[N+](C)(C)C | inactive | inactive | inactive | – | 0.135% (inactive) | – | – | inactive | inactive | inactive | inactive | inactive | inactive | – | –
CC(=O)OCC(=O)[C@@]1(O)CCC2C3CCC4=CC(=O)CC[C@]4(C)C3[C@@H](O)C[C@@]21C (some centres undefined) | inactive | inactive | – | inactive | – | – | – | – | inactive | – | inactive | inactive | inactive | inactive | –
C=COCC1CCC(CO)CC1 (centres undefined) | inactive | inactive | – | inactive | – | – | – | inactive | inactive | – | inactive | inactive | inactive | inactive | –
CCCN1CCCC[C@H]1C(=O)Nc1c(C)cccc1C | inactive | inactive | inactive | – | 0.29% (inactive) | – | – | 4.9 µM (active) | inactive | inactive | inactive | inactive | – | – | –
CN1CCCC1 | inactive | inactive | inactive | inactive | – | – | – | – | inactive | inactive | inactive | inactive | inactive | inactive | –
NS(=O)(=O)c1cc(C(=O)O)cc(N2CCCC2)c1Oc1ccccc1 | inactive | – | inactive | inactive | 1.61% (inactive) | inactive | inactive | inactive | inactive | inactive | inactive | inactive | inactive | inactive | –
COc1nc(N)nc2c1ncn2[C@@H]1O[C@H](CO)[C@@H](O)[C@@H]1O | – | inactive | inactive | – | – | – | – | inactive | inactive | inactive | 24.5 µM (active) | inactive | inactive | – | inactive
CCOC(C)(C)C | – | – | inactive | inactive | – | – | – | inactive | inactive | inactive | inactive | inactive | inactive | inactive | –
CN1CCC(=C2c3ccccc3CC(=O)c3sccc32)CC1 | – | inactive | – | inactive | – | – | – | 2.45 µM (active) | 34.7 µM (active) | inactive | inactive | inactive | inactive | inactive | inactive
C=CCCCCCCCCC=O | – | – | – | inactive | – | – | – | inactive | 79.6 µM (active) | 31.7 µM (active) | – | inactive | – | inactive | inactive
COC(=O)CC(C)=O | – | – | inactive | inactive | – | – | – | inactive | inactive | inactive | inactive | inactive | inactive | – | –
COC(=O)CCSCCC(=O)OC | – | inactive | – | inactive | – | – | – | inactive | inactive | inactive | – | inactive | inactive | inactive | inactive
CCS(=O)(=O)c1ccc(OC)c(C(=O)OC)c1 | – | inactive | – | inactive | – | – | – | inactive | inactive | inactive | inactive | inactive | inactive | inactive | inactive
O=C1NC(=O)[C@@]2(CCOc3ccc(F)cc32)N1 | – | – | inactive | inactive | -0.447% (inactive) | inactive | inactive | inactive | inactive | inactive | inactive | inactive | inactive | inactive | inactive
NC(=O)c1ccc([N+](=O)[O-])cc1 | – | inactive | inactive | inactive | – | – | – | inactive | 79.3 µM (active) | – | 39.8 µM (active) | inactive | inactive | inactive | –
C=CCS(=O)(=O)O | – | inactive | inactive | – | – | – | – | – | inactive | inactive | inactive | inactive | inactive | inactive | inactive
C=C(C)CS(=O)(=O)O | – | inactive | – | inactive | – | – | – | inactive | inactive | inactive | 35.6 µM (active) | inactive | inactive | inactive | inactive
CC(=O)OCC(=O)[C@@]1(O)CC[C@H]2[C@@H]3CCC4=CC(=O)CC[C@]4(C)[C@H]3C(=O)C[C@@]21C | – | inactive | – | inactive | – | – | – | – | inactive | – | inactive | inactive | inactive | inactive | inactive
